Measured values as given in the supplement of paper PMC10849652.
Targets with a hit are over-represented here; the source holds about 8,800 in all. About 0.5% of all pairs of compound and target were hits. A number with no mark means an inactive call.

Legend:
Assay in all cases: log2 fold change, soluble protein after heating vs DMSO (PISA); higher = thermal stabilisation; K562 lysate, 10 uM; active = over 0.2 and 3.5 SD of the protein, either way, in both replicates (recomputed)
alvocidib = compound: CN1CC[C@H](c2c(O)cc(O)c3c(=O)cc(-c4ccccc4Cl)oc23)[C@H](O)C1 [alvocidib]
How it was run: (§1)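 Values give the log-two fold change in thermal stability against solvent controls, from duplicates. Crude K562 extract at 1 mg/mL protein, made by dounce homogenisation in PBS pH 7.4 with 1 mM MgCl2, was treated with 10 μM compound for 30 min. After 3 min heating across 48°C-58°C, aliquots were pooled, adjusted to 0.5% NP-40 at 4°C and centrifuged at 21,000xg for 90 min. The supernatant was measured by TMTpro 16plex LC-MS/MS with channel sums equalised.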

Tubastatin A = compound: CN1CCc2c(c3ccccc3n2Cc2ccc(C(=O)NO)cc2)C1 [Tubastatin A]
How it was run: as §1

[1] = compound: CNC(=O)C1=CC=CC=C1NC2=NC(=NC=C2Cl)NC3=C(C=C(C=C3)N4CCOCC4)OC
How it was run: as §1

defactinib = compound: CNC(=O)c1ccc(Nc2ncc(C(F)(F)F)c(NCc3nccnc3N(C)S(C)(=O)=O)n2)cc1 [defactinib]
How it was run: as §1

[2] = compound: CNc1nc(-c2ccc3c(N)n[nH]c3c2)cc(N2C[C@@H](C(=O)NC3CCCCC3)CC[C@H]2C)n1
How it was run: as §1

encorafenib = compound: COC(=O)N[C@@H](C)CNc1nccc(-c2cn(C(C)C)nc2-c2cc(Cl)cc(NS(C)(=O)=O)c2F)n1 [encorafenib]
How it was run: as §1

[3] = compound: COC(=O)[C@H](CCSC)NC(=O)C1=C(C=C(C=C1)NC[C@H](CS)N)C2=CC=CC=C2
How it was run: as §1

alisertib = compound: COc1cc(Nc2ncc3c(n2)-c2ccc(Cl)cc2C(c2c(F)cccc2OC)=NC3)ccc1C(=O)O [alisertib]
How it was run: as §1

[4] = compound: COc1cc2nc(-c3cc(F)ccc3O)nc(N[C@@H]3CNC[C@H]3C(C)(C)O)c2cc1OC
How it was run: as §1

gefitinib = compound: COc1cc2ncnc(Nc3ccc(F)c(Cl)c3)c2cc1OCCCN1CCOCC1 [gefitinib]
How it was run: as §1

Chain of UniProt Q92685 (Q92685 whole entry, looked up): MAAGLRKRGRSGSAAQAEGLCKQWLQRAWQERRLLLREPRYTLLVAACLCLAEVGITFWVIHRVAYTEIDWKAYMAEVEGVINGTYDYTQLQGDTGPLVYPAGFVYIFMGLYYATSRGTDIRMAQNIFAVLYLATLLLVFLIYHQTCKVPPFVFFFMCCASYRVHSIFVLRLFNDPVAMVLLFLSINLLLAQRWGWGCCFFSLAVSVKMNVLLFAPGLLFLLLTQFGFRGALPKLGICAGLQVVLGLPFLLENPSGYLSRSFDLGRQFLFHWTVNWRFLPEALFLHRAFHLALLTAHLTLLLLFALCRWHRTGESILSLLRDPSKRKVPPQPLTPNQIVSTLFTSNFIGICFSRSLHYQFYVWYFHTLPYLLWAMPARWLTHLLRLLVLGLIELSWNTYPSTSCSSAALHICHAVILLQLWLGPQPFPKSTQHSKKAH
Chain of UniProt P16219 (P16219 whole entry, looked up): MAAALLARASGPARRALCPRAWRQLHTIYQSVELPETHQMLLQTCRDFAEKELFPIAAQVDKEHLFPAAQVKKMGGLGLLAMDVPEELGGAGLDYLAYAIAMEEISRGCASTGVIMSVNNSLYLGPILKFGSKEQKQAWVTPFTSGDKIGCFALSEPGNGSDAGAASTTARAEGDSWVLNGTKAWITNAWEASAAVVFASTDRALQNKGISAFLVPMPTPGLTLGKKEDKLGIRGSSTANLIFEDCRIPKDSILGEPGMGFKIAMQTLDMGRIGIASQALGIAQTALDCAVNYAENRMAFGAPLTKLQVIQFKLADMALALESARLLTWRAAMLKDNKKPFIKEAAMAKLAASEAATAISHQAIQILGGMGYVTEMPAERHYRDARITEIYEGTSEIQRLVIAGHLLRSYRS
Chain of UniProt Q02252 (Q02252 whole entry, looked up): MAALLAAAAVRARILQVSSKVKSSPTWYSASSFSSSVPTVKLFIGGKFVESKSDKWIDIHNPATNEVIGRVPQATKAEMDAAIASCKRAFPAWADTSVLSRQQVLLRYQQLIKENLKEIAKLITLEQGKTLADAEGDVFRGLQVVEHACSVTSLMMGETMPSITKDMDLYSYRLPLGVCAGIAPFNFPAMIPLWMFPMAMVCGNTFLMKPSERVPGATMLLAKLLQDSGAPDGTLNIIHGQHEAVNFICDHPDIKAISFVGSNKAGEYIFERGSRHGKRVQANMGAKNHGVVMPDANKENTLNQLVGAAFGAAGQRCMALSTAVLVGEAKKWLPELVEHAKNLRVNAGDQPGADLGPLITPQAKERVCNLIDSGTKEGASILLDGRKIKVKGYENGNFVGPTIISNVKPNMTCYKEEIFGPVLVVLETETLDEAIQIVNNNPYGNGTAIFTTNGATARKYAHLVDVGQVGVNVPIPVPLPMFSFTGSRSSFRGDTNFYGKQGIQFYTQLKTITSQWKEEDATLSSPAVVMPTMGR
Chain of UniProt Q96NW4 (Q96NW4 whole entry, looked up): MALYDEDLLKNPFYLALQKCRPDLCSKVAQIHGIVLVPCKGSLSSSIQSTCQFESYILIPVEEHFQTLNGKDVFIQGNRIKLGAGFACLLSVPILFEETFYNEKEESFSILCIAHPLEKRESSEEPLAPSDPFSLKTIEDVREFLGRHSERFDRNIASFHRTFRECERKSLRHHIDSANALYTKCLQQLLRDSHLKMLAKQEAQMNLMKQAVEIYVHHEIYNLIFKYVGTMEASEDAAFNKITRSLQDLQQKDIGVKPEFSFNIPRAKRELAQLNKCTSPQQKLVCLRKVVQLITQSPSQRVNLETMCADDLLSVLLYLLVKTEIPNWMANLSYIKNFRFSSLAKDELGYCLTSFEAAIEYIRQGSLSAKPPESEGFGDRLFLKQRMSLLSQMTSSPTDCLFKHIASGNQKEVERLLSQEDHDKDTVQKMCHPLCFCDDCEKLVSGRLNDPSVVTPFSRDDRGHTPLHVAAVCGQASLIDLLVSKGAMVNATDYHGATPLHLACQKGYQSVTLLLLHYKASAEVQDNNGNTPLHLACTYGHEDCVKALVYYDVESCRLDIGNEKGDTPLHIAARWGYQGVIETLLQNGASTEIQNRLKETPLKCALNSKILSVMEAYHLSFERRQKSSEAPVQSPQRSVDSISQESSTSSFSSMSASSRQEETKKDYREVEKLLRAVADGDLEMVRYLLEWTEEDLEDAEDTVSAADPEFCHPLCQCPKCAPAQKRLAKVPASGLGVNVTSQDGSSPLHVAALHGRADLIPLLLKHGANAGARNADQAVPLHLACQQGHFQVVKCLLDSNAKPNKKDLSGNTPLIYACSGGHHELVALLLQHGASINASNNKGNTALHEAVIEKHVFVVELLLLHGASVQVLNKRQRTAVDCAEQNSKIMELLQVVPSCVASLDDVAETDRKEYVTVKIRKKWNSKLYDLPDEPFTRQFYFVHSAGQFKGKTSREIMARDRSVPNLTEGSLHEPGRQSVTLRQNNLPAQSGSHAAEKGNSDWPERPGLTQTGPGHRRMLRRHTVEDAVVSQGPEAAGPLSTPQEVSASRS
Chain of UniProt Q12797 (Q12797 whole entry, looked up): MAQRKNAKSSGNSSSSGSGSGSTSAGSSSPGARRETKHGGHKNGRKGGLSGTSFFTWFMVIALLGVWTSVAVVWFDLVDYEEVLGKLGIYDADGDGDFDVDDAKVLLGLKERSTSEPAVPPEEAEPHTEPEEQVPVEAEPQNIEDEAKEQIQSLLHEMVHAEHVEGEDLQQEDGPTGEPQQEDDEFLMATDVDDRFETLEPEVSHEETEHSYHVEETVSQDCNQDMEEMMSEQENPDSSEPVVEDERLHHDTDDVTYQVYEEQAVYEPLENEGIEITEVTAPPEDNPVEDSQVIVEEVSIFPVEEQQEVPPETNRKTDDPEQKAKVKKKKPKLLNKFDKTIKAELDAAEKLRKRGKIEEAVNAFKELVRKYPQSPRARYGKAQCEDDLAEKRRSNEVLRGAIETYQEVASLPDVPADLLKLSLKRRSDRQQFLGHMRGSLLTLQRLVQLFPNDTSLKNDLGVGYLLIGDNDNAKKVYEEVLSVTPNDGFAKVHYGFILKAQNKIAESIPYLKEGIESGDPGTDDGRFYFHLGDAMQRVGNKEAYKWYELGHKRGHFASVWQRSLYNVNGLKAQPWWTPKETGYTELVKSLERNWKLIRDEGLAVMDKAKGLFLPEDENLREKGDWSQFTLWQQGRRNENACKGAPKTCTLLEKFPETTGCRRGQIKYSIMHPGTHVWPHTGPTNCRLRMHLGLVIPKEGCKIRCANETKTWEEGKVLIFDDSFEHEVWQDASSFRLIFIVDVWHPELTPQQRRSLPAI
Chain of UniProt Q13686 (Q13686 whole entry, looked up): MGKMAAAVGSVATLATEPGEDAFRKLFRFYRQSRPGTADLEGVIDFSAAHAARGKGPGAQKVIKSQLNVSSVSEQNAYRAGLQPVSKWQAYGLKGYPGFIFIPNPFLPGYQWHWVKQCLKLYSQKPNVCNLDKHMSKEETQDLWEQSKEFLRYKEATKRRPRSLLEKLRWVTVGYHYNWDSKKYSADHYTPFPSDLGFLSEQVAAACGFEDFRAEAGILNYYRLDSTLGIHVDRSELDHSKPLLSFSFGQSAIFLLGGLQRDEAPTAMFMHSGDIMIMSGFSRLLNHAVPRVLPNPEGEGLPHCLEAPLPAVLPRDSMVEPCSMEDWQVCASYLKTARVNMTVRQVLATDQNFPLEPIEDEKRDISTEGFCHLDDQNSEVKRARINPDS
Chain of UniProt P00352 (P00352 whole entry, looked up): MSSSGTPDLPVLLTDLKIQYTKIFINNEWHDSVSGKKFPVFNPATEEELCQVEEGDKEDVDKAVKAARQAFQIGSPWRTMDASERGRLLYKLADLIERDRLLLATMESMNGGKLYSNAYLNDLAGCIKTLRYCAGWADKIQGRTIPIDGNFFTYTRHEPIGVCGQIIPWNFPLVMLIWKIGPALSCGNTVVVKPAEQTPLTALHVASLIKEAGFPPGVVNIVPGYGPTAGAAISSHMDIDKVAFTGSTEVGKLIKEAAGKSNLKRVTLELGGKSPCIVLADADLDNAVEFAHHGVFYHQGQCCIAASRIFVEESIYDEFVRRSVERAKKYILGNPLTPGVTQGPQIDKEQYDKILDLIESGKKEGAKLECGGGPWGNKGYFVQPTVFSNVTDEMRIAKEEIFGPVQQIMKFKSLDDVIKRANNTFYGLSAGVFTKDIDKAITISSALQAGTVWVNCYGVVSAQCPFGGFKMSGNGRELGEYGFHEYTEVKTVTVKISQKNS
Chain of UniProt Q9P1F3 (Q9P1F3 whole entry, looked up): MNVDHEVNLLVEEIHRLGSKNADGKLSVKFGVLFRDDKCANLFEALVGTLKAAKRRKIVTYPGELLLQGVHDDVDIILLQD
Chain of UniProt P51649 (P51649 whole entry, looked up): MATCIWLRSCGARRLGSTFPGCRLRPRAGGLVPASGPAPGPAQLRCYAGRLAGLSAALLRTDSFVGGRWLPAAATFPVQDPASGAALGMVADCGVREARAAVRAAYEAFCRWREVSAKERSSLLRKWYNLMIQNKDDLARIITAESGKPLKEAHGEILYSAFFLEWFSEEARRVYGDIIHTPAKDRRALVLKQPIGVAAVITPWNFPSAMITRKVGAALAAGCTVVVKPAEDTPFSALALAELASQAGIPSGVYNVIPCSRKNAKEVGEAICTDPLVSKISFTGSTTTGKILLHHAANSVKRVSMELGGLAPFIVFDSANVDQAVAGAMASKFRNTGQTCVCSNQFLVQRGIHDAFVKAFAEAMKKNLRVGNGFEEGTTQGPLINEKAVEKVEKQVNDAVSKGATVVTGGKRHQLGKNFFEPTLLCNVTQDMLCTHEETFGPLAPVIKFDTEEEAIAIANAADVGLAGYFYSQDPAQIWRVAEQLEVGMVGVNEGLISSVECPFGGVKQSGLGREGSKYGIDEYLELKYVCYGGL
Chain of UniProt Q9NWB6 (Q9NWB6 whole entry, looked up): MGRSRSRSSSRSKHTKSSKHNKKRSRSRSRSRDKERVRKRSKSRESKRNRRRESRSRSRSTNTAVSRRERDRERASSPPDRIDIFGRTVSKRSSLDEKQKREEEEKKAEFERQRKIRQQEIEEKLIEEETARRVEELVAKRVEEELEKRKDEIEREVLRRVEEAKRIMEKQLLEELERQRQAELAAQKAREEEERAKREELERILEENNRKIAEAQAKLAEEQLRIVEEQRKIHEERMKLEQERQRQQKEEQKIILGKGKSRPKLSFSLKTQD

Target | log2 fold change (alvocidib) | log2 fold change (Tubastatin A) | log2 fold change [1] | log2 fold change (defactinib) | log2 fold change [2] | log2 fold change (encorafenib) | log2 fold change [3] | log2 fold change (alisertib) | log2 fold change [4] | log2 fold change (gefitinib)
ACADS (UniProt P16219) | -0.011 | -0.003 | 0.019 | -0.011 | 0.014 | -0.034 | 0.071 | -0.003 | -0.037 | -0.023
ALG13 (UniProt Q9NP73) | -0.039 | -0.065 | 0.122 | 0.028 | 0.053 | 0.059 | -0.082 | -0.059 | 0 | -0.224
ANKRD27 (UniProt Q96NW4) | -0.056 | -0.118 | 0.046 | 0.035 | 0.003 | -0.007 | 0.103 | -0.053 | -0.087 | 0.03
ACLY (UniProt P53396) | 0.022 | 0.078 | -0.006 | -0.036 | 0.01 | -0.043 | 0.133 | 0.016 | 0.003 | 0.004
ABHD17B (UniProt Q5VST6) | 0 | -0.016 | -0.003 | 0.064 | -0.099 | 0.059 | -0.642 (active) | 0.06 | -0.011 | 0.043
ALDH5A1 isoform 2 (UniProt P51649) | 0.063 | 0.048 | 0.007 | 0.016 | -0.02 | -0.028 | 0.077 | 0.001 | 0.006 | -0.042
ADK (UniProt P55263) | 0.246 | -0.025 | 0.178 | 0.026 | 0 | -0.048 | 0.068 | -0.063 | -0.015 | 0.158
ARMCX5 (UniProt Q6P1M9) | 0.029 | -0.105 | 0.067 | 0.014 | -0.012 | 0.045 | 0.023 | -0.003 | 0.035 | 0.035
ANKRD30B (UniProt Q9BXX2) | -0.307 | 0.007 | -0.01 | -0.155 | 0.284 | -0.113 | 0.164 | -0.002 | -0.067 | -0.036
ALDH6A1 (UniProt Q02252) | -0.044 | 0.43 (active) | 0.106 | 0.018 | 0.091 | -0.015 | 0.103 | 0.086 | 0.061 | 0.098
ANP32A (UniProt P39687) | -0.039 | 0.027 | -0.006 | 0.016 | -0.056 | -0.024 | -0.048 | 0.018 | -0.014 | -0.007
ALDH1A1 (UniProt P00352) | 0.06 | -0.004 | 0.004 | -0.007 | -0.037 | -0.009 | -0.043 | 0.01 | -0.001 | -0.017
ANLN (UniProt Q9NQW6) | -0.037 | -0.196 | 0.058 | 0.012 | 0.011 | 0.036 | 0.102 | 0.051 | 0.004 | 0.03
ANXA2 isoform 2 (UniProt P07355) | 0.012 | 0.013 | -0.012 | -0.011 | -0.026 | -0.03 | -0.007 | 0.002 | 0.003 | -0.009
ARGLU1 (UniProt Q9NWB6) | -0.119 | 0.018 | -0.056 | -0.049 | 0.01 | 0.012 | -0.039 | -0.006 | 0.012 | 0.006
ABI1 isoform 9 (UniProt Q8IZP0) | -0.096 | 0.053 | 0.005 | -0.038 | 0.025 | 0.003 | -0.057 | -0.02 | 0.018 | -0.015
AFF1 isoform 2 (UniProt P51825) | -0.157 | 0.052 | 0.076 | 0.083 | 0.004 | -0.001 | -0.033 | -0.043 | 0.157 | -0.323

Target | log2 fold change (alvocidib) | log2 fold change (Tubastatin A) | log2 fold change [1] | log2 fold change (defactinib) | log2 fold change [2] | log2 fold change (encorafenib) | log2 fold change [3] | log2 fold change (alisertib) | log2 fold change [4] | log2 fold change (gefitinib)
ASPH (UniProt Q12797) | -0.012 | 0.018 | -0.01 | 0.023 | -0.006 | 0.018 | -0.047 | 0.042 | -0.025 | -0.041
ARHGEF2 (UniProt Q92974) | -0.009 | -0.081 | 0.047 | -0.004 | 0.058 | 0.07 | 0.071 | 0.018 | -0.005 | 0.007
AGPS (UniProt O00116) | -0.011 | 0.039 | -0.046 | -0.003 | 0.011 | -0.005 | -0.125 | 0.035 | -0.03 | -0.002
ABCC5 (UniProt O15440) | -0.12 | 0.121 | -0.002 | 0.125 | 0.008 | 0.165 | -0.032 | – | -0.012 | –
ABI1 isoform 6 (UniProt Q8IZP0) | – | – | – | – | – | -0.212 | 0.114 | – | 0.023 | –
ACTG1 (UniProt K7EM38) | – | – | – | – | – | -0.286 | 0.142 | – | 0.099 | –
ACVR1 (UniProt Q04771) | 0.086 | – | – | – | -0.056 | – | – | 0.069 | – | 0.158
ANKRD40 (UniProt Q6AI12) | 0.084 | -0.164 | 0.08 | 0.095 | 0.101 | 0.04 | -0.109 | -0.188 | – | -0.089
ACAT1, A0A5F9ZHJ0 | -0.023 | 0.081 | – | – | – | – | – | -0.035 | – | -0.056
ABRACL (UniProt Q9P1F3) | -0.016 | – | 0.121 | – | 0.166 | – | – | 0.091 | -0.081 | -0.207
AP3D1 isoform 2 (UniProt O14617) | 0.25 | – | -0.06 | 0.078 | – | – | – | 0.093 | 0.087 | 0.111
ALG3 (UniProt Q92685) | -0.04 | -0.009 | -0.436 | 0.165 | -0.043 | -0.061 | 0.171 | – | -0.033 | –
AGPAT2 (UniProt O15120) | -0.008 | 0.01 | 0.091 | -0.104 | – | 0.054 | -0.043 | 0.009 | – | 0.052
ANKRD30A (UniProt Q9BXX3) | -0.148 | -0.294 | – | – | 0.017 | 0.053 | 0 | -0.009 | 1.45 (active) | -0.03
ANKRD44 isoform 2 (UniProt Q8N8A2) | -0.688 | – | 0.075 | -0.129 | – | -0.048 | 0.103 | 0.2 | 0.119 | 0.169
ALKBH1 (UniProt Q13686) | 0.003 | -0.018 | -0.113 | -0.008 | 0.027 | -0.016 | 0.073 | -0.044 | – | -0.07
